KB-3-1 tox: KB-3-1 parental cell cytotoxicity; KB-3-1 viability, CellTiter-Glo ATP luminescence, 72 h; Potency, µM (doses to about 46.1 µM), usual class: cytotoxic; actives 1.4% (n = 400,000); AID 1347075; note: potency is the fitted concentration of half-maximal effect; nearly all actives have a fitted effect of over 60% in size
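Cytotoxicity measured as CellTiter-Glo luminescence after 72 h at 37 C. Compound titrations were pinned onto drug-naive KB-3-1 parental adenocarcinoma cells grown in DMEM with 10% FBS, and normalized data fitted to concentration-response curves.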
KB-V1 MDR tox: KB-V1 MDR subline cytotoxicity; KB-V1 MDR cells viability, CellTiter-Glo, 72 h; Potency, µM (doses to about 46.1 µM), hits mostly cytotoxic; actives 3.4% (n = 400,000); AID 1347076; note: potency is the fitted concentration of half-maximal effect; nearly all actives have a fitted effect of over 60% in size
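Potencies derive from concentration-effect curves fitted to normalized luminescence (CellTiter-Glo) of KB-V1 cells treated for 72 h at 37 degrees C in phenol-red-free DMEM containing 10% FBS.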
A549 viability: counter-screen for Nrf2 inhibitors: cytotoxicity in A549 cells. Potency, µM (doses to about 46 µM), without a hit: at the top dose activity change, negative = cytotoxicity, usual class: inhibitors. actives 0.16% (n = 390,000). A549 ARE-Fluc cells, CellTiter-Fluor viability, 18-24 h; note: potency is the fitted concentration of half-maximal effect
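Cytotoxicity counterscreen: CellTiter-Fluor fluorescence was measured in A549 ARE_Fluc cells after 18-24 h of compound exposure in a concentration series. The subsequent BugLite luminescent read reports ARE-luciferase activity.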
Giardia killer: Giardia lamblia killing | Giardia lamblia trophozoite viability | activity change, % at 7.66 µM, hits read low | actives 0.15% (n = 340,000) | AID 540267; in the data active = activity change below about -80%; inconclusive = between about -30% and that limit;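 note: parasites exposed to compound for two days anaerobically before the ATP read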
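Each well holds 100 Giardia trophozoites and compound. After two days (48 hrs) at 37 deg C in anaerobic conditions, ATP is quantified by luminescence.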
PI4K2A inh: blocks human PI4K2A kinase activity | actives 0.13% (n = 420,000) | purified PI4K2A, ADP-Glo luminescence, 1 h; hits give low values | activity change, negative = inhibition, % at 76.9 µM | AID 1346378; in the data active = activity change below about -50%; inconclusive = mostly about -30% to -49%;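 note: -100% = wells without enzyme as full effect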
Target sequence (Q9BTU6 whole entry, looked up): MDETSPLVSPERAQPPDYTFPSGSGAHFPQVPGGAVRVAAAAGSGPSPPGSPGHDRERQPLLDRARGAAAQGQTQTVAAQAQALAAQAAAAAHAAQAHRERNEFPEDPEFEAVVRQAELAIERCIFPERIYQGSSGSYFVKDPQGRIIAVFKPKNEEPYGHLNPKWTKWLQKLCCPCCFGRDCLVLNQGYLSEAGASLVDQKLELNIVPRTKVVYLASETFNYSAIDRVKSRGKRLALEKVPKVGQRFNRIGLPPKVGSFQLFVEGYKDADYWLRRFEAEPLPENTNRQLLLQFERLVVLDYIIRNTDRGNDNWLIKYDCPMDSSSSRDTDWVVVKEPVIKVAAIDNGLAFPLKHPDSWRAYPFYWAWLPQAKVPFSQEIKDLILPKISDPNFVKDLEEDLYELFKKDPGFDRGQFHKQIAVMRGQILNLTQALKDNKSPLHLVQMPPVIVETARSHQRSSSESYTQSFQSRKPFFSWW
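PI4K2A activity was measured by ADP-Glo luminescence: enzyme (4 ug/mL stock) and phosphatidylinositol (1.2 mM stock) in Tris pH 7.5/MgCl2/EGTA/Triton X-100 buffer were reacted with ATP (300 microM stock) for one hour at ambient temperature.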
Nrf2 inh: inhibitors of Nrf2 signaling; A549 ARE-Fluc reporter, luciferase luminescence, 18-24 h; Potency, µM (doses to about 46 µM), for inactives: at the highest dose activity change, negative = inhibition, usual class: inhibitors; actives 2.1% (n = 360,000); note: potency is the fitted concentration of half-maximal effect; nearly all actives have a fitted effect of over 60% in size
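Cells were seeded and rested 2 h, then exposed to compounds for 18-24 h. CellTiter-Fluor was read first as a viability measure. BugLite was added 15 min before the final luminescent read of ARE-luciferase activity in A549 cells.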
* marks the source's active call; other numbers are inactive results; i = inactive; ? = inconclusive; nt = no result shown; ! = not confirmed by another sample; [ ] = another dose, or the depositor's remark. Most compounds without a hit are left out; they make up all but 5.7% or so of the library. Unless noted, calls come from the whole dose curve; as a rule, active = well fitted curve in the direction sought with a large enough effect; inconclusive = small, poorly fitted or top-dose-only effect, or another doubt; inactive = no such curve, though single readings can be large; an effect the other way counts as inactive or inconclusive. Unless noted, % is set by controls: 0 for no effect and ±100 for the full control effect.

SMILES	KB-3-1 tox	KB-V1 MDR tox	A549 viability	Giardia killer	PI4K2A inh	Nrf2 inh
C/C(=C1\CCOC(=O)S1)N(C=O)Cc1cnc(C)nc1N	nt	nt	nt	nt	-1	nt
CC(=O)c1ccc(-c2cnc3c(NC=O)cc(-c4ccccc4Oc4ccccc4)cn23)cc1	12µM*	?	nt	nt	0	nt
CC(=O)Nc1cccc(NC(=O)CSc2cn(CC(=O)N3CCCCCC3)c3ccccc23)c1	nt	nt	-9%	nt	0	-29%
O=C(Cn1cnc2ccccc2c1=O)N1CCN(Cc2ccc(F)cc2)CC1	nt	nt	nt	nt	-1	nt
CC1=C(/C=N/Nc2ccc([N+](=O)[O-])cc2[N+](=O)[O-])C(C)(C)CCC1	16µM*	?	-3%	-18	-1	?
Cc1cccc(C(=O)Nc2ccnc(-c3cccnc3)n2)c1	i	i	-2%	-9	0	?
O=[N+]([O-])c1ccc2c(c1)C=CC2	i	i	nt	nt	nt	nt
CC(C)N1C/C(=C/c2cccnc2)C(=O)/C(=C/c2cccnc2)C1	?	15µM*	0%	2	1	5%
COCC(=O)Nc1nc2ccccc2s1	i	i	3%	8	5	14%
CCN(CCS(=O)(=O)c1ccc(Cl)cc1)Cc1nc2ccccc2c(=O)[nH]1	i	7.3µM*	-1%	14	1	8%
Cc1ccc(S(=O)(=O)C2(C(=O)N3CCN(C4CCCCC4)CC3)CC2)cc1	i	16µM*	7%	-5	1	10%
O=C(Nc1cccc(C(=O)OCc2cc(=O)n3c4c(sc3n2)CCCC4)c1)c1cccc(F)c1	nt	nt	3%	nt	-1	nt
O=S1(=O)CC2c3ccc(F)cc3CN2CN1C1CCCC1 (centres undefined)	nt	nt	nt	nt	-11	nt
Cc1cccc(NC(=O)CCSc2nnc(Cc3ccccc3)o2)c1	i	15µM*	-3%	10	2	2%
CN1CCN(c2ccc(Nc3c4ccccc4nc4ccccc34)cc2)CC1	15µM*	23µM*	nt	nt	nt	nt
CCCCn1cc(S(=O)(=O)c2ccc(C)c(C)c2)c(=O)c2cc(F)c(N(CC)CC)cc21	?	?	-26%	nt	0	26µM*
Cc1ccc(OCc2nnc(SCC(=O)c3ccc4ccccc4c3)n2-c2ccc(Cl)cc2)cc1	nt	nt	nt	nt	4	nt
O=C(COc1ccc(-c2nnco2)cc1)NCc1ccccc1Cl	i	i	6%	1	4	-30%
COC(=O)c1cc(C(=O)c2ccc(Cl)cc2Cl)cn1C	?	13µM*	-21%	-9	-1	-10%
CCOc1ccccc1NC(=O)CCN(c1ccc(C)cc1)S(=O)(=O)c1ccccc1	?	2.6µM*	-5%	12	3	-24%
CCCCNc1c(-c2ccc(SC3CCCCC3)cc2)nc2ccccn12	?	21µM*!	-11%	30	-6	-24%
Cn1c(=O)c2[nH]c(CN(Cc3ccccc3)Cc3ccccc3)nc2n(C)c1=O	i	8.2µM*	-5%	-21	4	-25%
CCN1CCN(c2ccc(NC(=O)c3cccc(S(=O)(=O)N4CCCC4)c3)cc2)CC1	i	?	-1%	4	3	7%
CCn1c2ccccc2c2cc(NC(=O)COC(=O)c3cccc(F)c3)ccc21	nt	nt	nt	nt	-6	nt
Cc1ccc(NC(=S)Nc2ccc(Cl)c(Cl)c2)c(OC(F)F)c1	?	18µM*	-3%	-14	8	?
SMILES	KB-3-1 tox	KB-V1 MDR tox	A549 viability	Giardia killer	PI4K2A inh	Nrf2 inh
S=C(Nc1cccc(Cl)c1)Nc1cccc2cnccc12	18µM*	23µM*	2%	-8	-5	?
Nc1nc(Cl)nc2c1ncn2[C@@H]1O[C@H](CO)[C@@H](O)[C@@H]1F	nt	nt	nt	nt	-2	nt
COc1ccc(CNC(=O)C(CCSC)NS(=O)(=O)c2ccc3c(c2)oc(=O)n3C)cc1 (centres undefined)	nt	nt	6%	nt	0	nt
CCCC(=O)OCCNc1cc(SCc2ccco2)c2nonc2c1[N+](=O)[O-]	i	i	?	13	?	-10%
CCCCCn1c(SCC(=O)OCC)nc2cc(C(=O)NCc3ccco3)ccc2c1=O	i	21µM*	1%	7	2	-28%
COc1ccc(-c2noc(C3CCCN(C(=O)N[C@@H]4C[C@H]4c4ccccc4)C3)n2)cc1 (some centres undefined)	nt	nt	nt	nt	7	nt
COc1cc(OC)c(C=NNC(=S)NC23CC4CC(CC(C4)C2)C3)c(OC)c1	i	5.2µM*	1%	-4	11	?
COc1cc(Nc2c3ccccc3nc3ccccc23)cc(OC)c1OC	?	?	?	-3	1	?
COC(=O)Cn1ncc2c3ccccc3n(Cc3ccccc3)c2c1=O	i	23µM*	-4%	-5	-5	?
CN(C)c1ccc(C(=O)OCC(=O)Nc2cccc(S(=O)(=O)N3CCCC3)c2)cc1	i	16µM*	-8%	-2	-7	?
N/C(=N\c1nc2c(c(=O)[nH]1)CCC2)Nc1cccc2ccccc12	23µM*	?	-1%	-9	-1	nt
COc1ccc(Nc2c3c(nc4ccccc24)CCC3)cc1	?	21µM*	?	33	6	?
Cc1nnc(SCc2cc(=O)oc3ccc4ccccc4c23)n1Cc1ccccc1	i	16µM*	0%	10	-1	-16%
COC(=O)[C@]12C[C@H](CC(=O)N3CCN(C(=O)c4ccco4)CC3)C(=O)N(CCc3ccc(OC)c(OC)c3)C1=C[C@H](C(C)(C)C)O[C@@H]2C	nt	nt	nt	nt	-5	nt
CCCCOc1ccc(-c2nnn(CC(=O)NCCc3c[nH]c4ccccc34)n2)cc1	i	16µM*	-3%	-1	-1	0%
CCCn1c(SCc2nc3ccccc3s2)n[nH]c1=O	i	i	4%	-8	5	?
O=c1ccc2c([nH]1)CCCCCCCCCC2	?	7.3µM*	3%	7	-1	-18%
CC(C)[C@@H]1Cc2[nH]c(=O)[nH]c(=O)c2[C@H](C)O1	?	18µM*	nt	nt	-1	nt
CCCCCCCCN1C(=O)N2Cc3ccccc3C2CS1(=O)=O (centres undefined)	nt	nt	nt	nt	-5	nt
Cc1cc(C)nc(-n2nc(C)cc2NC(=O)c2cccc(S(=O)(=O)N(C)C)c2)n1	i	i	-5%[1.84 µM]	-1	-7	2%
O=C(c1ccc2c(c1)N(Cc1ccc(Cl)cc1)C(=O)c1ccccc1S2=O)N1CCC(Cc2ccccc2)CC1 (centres undefined)	?	?	-3%	nt	0	?
O=C(Nc1cc(C(F)(F)F)ccc1Cl)C(NCc1ccccc1)c1ccccc1 (centres undefined)	i	21µM*	1%	7	3	1%
CCCCCCCCN1C(=O)[C@H](CC(=O)NCCCOCCCC)C[C@@]2(C(=O)OC)CCCCC=C12	?	13µM*	nt	nt	-2	nt
